Hits are enriched below; roughly 21% of the tested compounds scored in any of these assays.
NS1 inh = blocks influenza NS1 protein function; Potency, µM (doses to about 46.1 µM), without a hit: top-dose activity, positive = more growth; hit rate 0.4% among 270,000; calls by dose curve; note: potency is the fitted concentration of half-maximal effect; actives are rising curves; nearly all actives have a fitted effect of over 50% in size
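Compounds were scored for reversing the slow growth caused by influenza A NS1 in S. cerevisiae, measured by optical density at 600 nm. Assay medium contained 2% galactose at pH 6.0; NS1-free yeast of the same strain were the positive control.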
Shiga toxin inh = Shiga toxin inhibition | Vero cells, Shiga toxin protein synthesis inhibition reporter | hit rate 9.2% among 290,000 | inhibition, % at 38.7 µM; in the data active = inhibition mostly above about 28%, no sharp cut-off; inactive = mostly below about 43%; note: 0% is about no effect
SARS PLP yeast = blocks SARS-CoV papain-like protease in a yeast assay; S. cerevisiae expressing SARS-CoV PLpro, growth rescue; Potency, µM (series often up to 32.9 µM), inactives show at the highest dose activity, positive = growth rescue, usual class: activators; hit rate 0.19% among 330,000; calls by dose curve; note: potency is the fitted concentration of half-maximal effect; 0% is about no effect; nearly all actives have a fitted effect of over 55% in size
Pf growth 96h = P. falciparum growth inhibition at 96 hours; hit rate 6.9% among 320,000; AID 504834; Potency, µM (highest dose often 28.7 µM), without a hit: top-dose activity change, negative = inhibition, most hits filed as inhibitors; P. falciparum luciferase reporter growth, 96 h; note: potency is the fitted concentration of half-maximal effect; % is set by controls: 0 for no effect and ±100 for the full control effect
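Plates of compound plus infected erythrocytes (2% hematocrit, 0.05% parasitemia final) incubate 96 hours, 37 C, 5% CO2. Detection reagent added; reduced luminescence from the parasites' luciferase reporter flags inhibition.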
Pf growth 48h = P. falciparum growth inhibition at 48 hours (one generation); P. falciparum luciferase growth in erythrocytes, 48 h; Potency, µM (doses to about 28.7 µM), for the others: top-dose activity change, negative = inhibition, hits mostly inhibitors; hit rate 5.9% among 310,000; AID 504832; note: potency is the fitted concentration of half-maximal effect; % is set by controls: 0 for no effect and ±100 for the full control effect
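Growth was read as firefly luciferase luminescence after a 48 h, 37 C, 5% CO2 exposure of compounds to reporter-bearing P. falciparum cultures (0.1% parasitemia, 2% hematocrit final) in Albumax-supplemented RPMI 1640.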
Cycloheximide cs = affects cycloheximide protein synthesis inhibition readout, counter-screen; cell reporter, cycloheximide protein synthesis inhibition counterscreen; max response, %; hit rate 12% among 300,000; AID 2314; in the data active = max response mostly above about 13%, no sharp cut-off; inactive = mostly below about 14%; note: read at 38.3 µM for the half of the compounds with a filed dose; 0% is about no effect
The depositor's hits bear a star; [ ] = remark or other dose. Unless noted, calls come from the whole dose curve; as a rule, active = well fitted inhibition curve with a large enough effect; inconclusive = small, poorly fitted or top-dose-only effect, or another doubt; inactive = no such curve, though single readings can be large or run the other way.

What do the screens show for `CC(=O)Nc1cccc(C(=O)/C=C/c2cccs2)c1`?
NS1 inh: -54.8%; Shiga toxin inh: 81.8*; SARS PLP yeast: -37.1%; Pf growth 96h: inconclusive; Pf growth 48h: -18.6%; Cycloheximide cs: 54.0*

How did CCOCCCNC(=O)C(c1ccccc1)N(Cc1ccc2c(c1)OCO2)C(=O)c1ccccc1O (configuration not stated) do in these assays?
Shiga toxin inh: -7.8; SARS PLP yeast: 1.8%; Pf growth 96h: inconclusive; Pf growth 48h: inconclusive; Cycloheximide cs: -2.8

Results for CCN(C[C@H]1N[C@@](CC)(C(=O)OC)[C@H]2C(=O)N(Cc3ccccc3)C(=O)[C@@H]12)C(C)=O ?
SARS PLP yeast: -0.4%

What do the screens show for `O=C(NCc1ccccn1)C(=O)NCC1OCCN1S(=O)(=O)c1ccc(F)cc1` (configuration not stated)?
NS1 inh: -2.2%; Shiga toxin inh: -8.3; SARS PLP yeast: -1.6%; Pf growth 96h: 2.0%; Pf growth 48h: 1.2%; Cycloheximide cs: -1.6

What do the screens show for `O=C(COc1ccccc1)OCc1cc(-c2ccco2)on1`?
SARS PLP yeast: -4.5%; Pf growth 96h: 36.3%; Pf growth 48h: 39.0%

How did CC(=O)Nc1ccc(NC(=O)c2nc(S(=O)(=O)Cc3ccccc3)ncc2Cl)cc1 do in these assays?
NS1 inh: -1.8%; Shiga toxin inh: 93.5*; SARS PLP yeast: 8.9%; Pf growth 96h: inconclusive; Pf growth 48h: 43.1%; Cycloheximide cs: 36.6*

What do the screens show for `Cc1sc2nc(CN3CCCC3)nc(N3CCN(S(=O)(=O)c4ccccc4)CC3)c2c1C`?
SARS PLP yeast: -7.1%; Pf growth 96h: 4.65µM*; Pf growth 48h: 10.4µM*

How did CO[C@H]1C[C@@H](O[C@@H]2[C@H](C)[C@H](O[C@@H]3O[C@@H](C)C[C@@H](N(C)C)[C@@H]3O)[C@H](C)C[C@]3(CO3)C(=O)[C@H](C)[C@H](O)[C@H](C)[C@H](C)OC(=O)[C@@H]2C)O[C@@H](C)[C@H]1O do in these assays?
Pf growth 96h: -10.8%[12.8 µM]; Pf growth 48h: -4.6%[12.8 µM]

How did COc1nc(-c2ccccc2)cc(-c2ccc(OC)c(OC)c2)n1 do in these assays?
NS1 inh: -4.6%; Shiga toxin inh: 55.8*; SARS PLP yeast: -17.6%; Pf growth 96h: 28.0%; Pf growth 48h: -16.5%; Cycloheximide cs: 20.7

How did O=C(NCCc1ccccc1)C1CC(=O)N(c2ccc3c(c2)OCCO3)C1 (configuration not stated) do in these assays?
SARS PLP yeast: 1.8%; Pf growth 96h: -2.5%; Pf growth 48h: inconclusive

Results for COc1ccc(S(=O)(=O)N2CCC(C(=O)NCCc3c[nH]c4ccccc34)CC2)cc1 ?
NS1 inh: -1.9%; Shiga toxin inh: 23.7; SARS PLP yeast: 2.0%; Pf growth 96h: inconclusive; Pf growth 48h: inconclusive; Cycloheximide cs: -4.0

How did COc1ccc(-c2cc(C(=O)NCc3cccs3)no2)cc1 do in these assays?
NS1 inh: 1.3%; Shiga toxin inh: 60.2*; SARS PLP yeast: -0.4%; Pf growth 96h: 3.6%; Pf growth 48h: 86.2%; Cycloheximide cs: 23.2*

How did Oc1ccccc1-c1nc2c3ccccc3c3ccccc3c2[nH]1 do in these assays?
NS1 inh: 7.4%; Shiga toxin inh: 35.7; SARS PLP yeast: -4.9%; Pf growth 96h: inconclusive; Pf growth 48h: 9.28µM*; Cycloheximide cs: 9.1

What do the screens show for `COc1cccc(NC(=O)C2CCCN(S(=O)(=O)c3cccc4cccnc34)C2)c1` (configuration not stated)?
NS1 inh: -33.8%; Shiga toxin inh: -14.0; SARS PLP yeast: 12.5%; Pf growth 96h: inconclusive; Pf growth 48h: inconclusive; Cycloheximide cs: -1.9

What do the screens show for `O=C1CCCC/C1=C\Nc1ccc(Cl)cn1`?
NS1 inh: -44.5%; Shiga toxin inh: 60.7*; SARS PLP yeast: inconclusive; Pf growth 48h: -13.2%; Cycloheximide cs: 27.4*

Results for CCC(CC)c1nnc(NC(=O)C23CC4CC(CC(NC(C)=O)(C4)C2)C3)s1 ?
NS1 inh: -2.7%; Shiga toxin inh: -8.3; SARS PLP yeast: 3.7%; Pf growth 96h: inconclusive; Pf growth 48h: inconclusive; Cycloheximide cs: -4.0

How did Nc1nc2c(-c3ccc(Br)cc3)nnn2c2ccccc12 do in these assays?
NS1 inh: 3.2%; Shiga toxin inh: 96.4*; SARS PLP yeast: 0.8%; Pf growth 96h: 251.7%; Pf growth 48h: 239.7%; Cycloheximide cs: 49.0*

Results for Cc1ccc(NC(=O)CCCC2CCCCC2)c(O)c1 ?
NS1 inh: 2.3%; Shiga toxin inh: 109.3*; SARS PLP yeast: -0.6%; Pf growth 96h: -70.4%; Pf growth 48h: -3.6%; Cycloheximide cs: 34.3*

Results for Cc1c(C(=O)N2CCCCC2)c(S(=O)(=O)N2CCc3ccccc32)c(C)n1C ?
NS1 inh: 8.2%; Shiga toxin inh: -6.1; SARS PLP yeast: inconclusive; Pf growth 96h: 9.1%; Pf growth 48h: inconclusive; Cycloheximide cs: -1.2

Results for CN(CC(=O)N1CCN(c2ccccn2)CC1)S(=O)(=O)c1cccc2nsnc12 ?
NS1 inh: -9.5%; Shiga toxin inh: -11.7; SARS PLP yeast: 22.9%; Pf growth 96h: 9.28µM*; Pf growth 48h: -29.3%; Cycloheximide cs: -5.6

How did CC(=O)Nc1cccc(C(=O)/C=C/c2ccco2)c1 do in these assays?
NS1 inh: -134.1%; Shiga toxin inh: 48.9*; SARS PLP yeast: -17.1%; Pf growth 96h: inconclusive; Pf growth 48h: inconclusive; Cycloheximide cs: 43.2*

Results for CN1CCN(CCC(=O)N2c3ccccc3Sc3ccc(C(F)(F)F)cc32)CC1 ?
NS1 inh: 5.1%; Shiga toxin inh: 12.0; SARS PLP yeast: -9.4%; Pf growth 96h: 10.7µM*; Pf growth 48h: inconclusive; Cycloheximide cs: 9.7

Results for O=c1c(Cl)c2oc3ccccc3nc-2c2ccccc12 ?
NS1 inh: -0.2%; Shiga toxin inh: -18.6; SARS PLP yeast: -0.3%; Pf growth 96h: -8.1%; Pf growth 48h: 13.1µM*; Cycloheximide cs: 14.6

What do the screens show for `COc1ccc(Cc2nnc(NC(=O)c3ccccc3)s2)cc1OC`?
NS1 inh: 14.0%; Shiga toxin inh: 19.0; SARS PLP yeast: 2.8%; Pf growth 96h: 14.1%; Pf growth 48h: 24.3%; Cycloheximide cs: 4.8

Results for O=C(CSc1nc2ncc(Cl)cc2[nH]1)N(Cc1ccccc1)C1CCS(=O)(=O)C1 (configuration not stated) ?
Shiga toxin inh: -9.7; SARS PLP yeast: 0.0%; Pf growth 96h: 13.5%; Pf growth 48h: 1.7%; Cycloheximide cs: 8.4

How did Cc1nc(SCC#N)c2c(C)c(C)sc2n1 do in these assays?
NS1 inh: 1.3%; Shiga toxin inh: -2.3; SARS PLP yeast: inconclusive; Pf growth 96h: 9.28µM*; Pf growth 48h: -8.1%; Cycloheximide cs: -1.6

Results for Cc1ccc(S(=O)(=O)N2CCN(c3ncnc4sccc34)CC2)cc1C ?
SARS PLP yeast: 4.7%; Pf growth 96h: 11.7µM*; Pf growth 48h: 13.1µM*

Screening data as filed in PubChem BioAssay.
